Among all 59,000 compounds or so, about 25 (0.04%) were called active. The sample holds actives, similar compounds and a random draw of the others, so the mix is not that of the screen. The rule behind the calls is not given here.
Assay: qHTS Assay for Spectroscopic Profiling in Resorufin Spectral Region
Conditions: Compound fluorescence, resorufin region 547/598 nm, buffer
Text: NIH Molecular Libraries Screening Centers Network [MLSCN] NIH Chemical Genomics Center [NCGC] […] Occasionally, the artifactual effect may originate from the compound#s own spectral or other biophysical properties which generally tend to track its assay concentration. Pre-screening/profiling the library with respect to the compounds# spectral properties should help one exclude false positives early on. While the most informative fluorescent profiling data set is obtained by performing a full excitation and emission scan of each well by using a monochromator-based plate reader, such an approach is practical only on a very limited scale as scanning each well requires long time. An alternative approach, applied here, is to perform plate reader scans using selected excitation and emission wavelength pairs to generate a multidimensional relational database that correlates compound concentration and the respective relative fluorescence intensity at a given wavelength set. A standard curve of resorufin present on each plate as six-point concentration series, was used to compute a normalized fluorescence response, termed dye-equivalent concentration, for each compound at each concentration.
NCGC Assay Protocol Summary: Buffer: 100 mM Tris buffer, pH 8.0 Dye standard plate: The wells in columns 1 through 4 of a Kalypsys polypropylene 1536-well compound plate were filled with standard solutions of fluorophore corresponding to the spectral region of interest. Solutions of resorufin were placed in the following wells: M1, N1: 3 mM, M2, N2: 300 uM, M3, N3: 30 uM, M4, N4: zero (DMSO), O1, P1: 3 uM, O2, P2: […], O3, P3: 300 nM, O4, P4: zero (DMSO). Assay Steps: Six uL of buffer were dispensed to 1536-well Greiner black plates. Compounds and dye standards (23 nL) were transferred via Kalypsys PinTool. The plates were incubated for 15 min at room temperature, and then read on ViewLux (Perkin-Elmer) High-throughput CCD imager using 547 nm and 598 nm excitation and emission filter set. Keywords: NIH Roadmap, MLSCN, MLI, MLSMR, qHTS, NCGC, Resorufin, Fluorescent Profiling.

Max dye-equivalent concentration, inactive:
C=CCn1c(SCc2nnc(-c3ccccc3)o2)nnc1C(O)c1ccccc1 (centres undefined)
Cc1noc(NS(=O)(=O)c2ccc(N3CC(O)=C(c4ccccc4)C3=N)cc2)c1C
O=C(NC1CCCCC1)c1ccc2c(=O)n(CC3CCCO3)c(=O)[nH]c2c1 (centres undefined)
Nc1ccc2[nH]cc(CCC(=O)O)c2c1
Cc1cc(C)nc(NC2=NCC(=O)N2c2ccc(Cl)cc2)n1
COCCNC(=O)c1snc2ccc(Cl)cc12
O=C1CSC(=O)N1CCOCCN1C(=O)CSC1=O
CCOC(=O)N1CCN(C(=O)Cc2ccc(-n3c(=S)[nH]c4ccccc4c3=O)cc2)CC1
Nc1nc2c(ncn2[C@H]2CC[C@@H](CO)O2)c(=O)n1C(=O)c1ccccc1
COc1ccc(CC(NC(C)=O)C(=O)NC2CCN(C(=O)Nc3ccc(C#N)cc3)CC2)cc1OC (centres undefined)
COc1ccccc1N1CC(O)=C(c2nc3ccccc3s2)C1=N
COCCn1c(=O)c(-c2cccc(F)c2)nc2cncnc21
Cc1cc(N2C(=O)c3ccc(C(=O)NCc4ccccc4)cc3C2=O)no1
COc1ccc(-n2ncc3c(N4CCc5ccccc54)ncnc32)cc1
CC(C)C(NC(=O)c1cccc(S(=O)(=O)N2CCOCC2)c1)C(=O)NCCc1ccccn1 (centres undefined)
O=C(Cn1c(=S)nc2ccccn21)N1CCc2ccccc2C1
COc1ccccc1C1/C(=C(/O)c2ccc(OC(C)C)cc2)C(=O)C(=O)N1c1cc(C)on1 (centres undefined)
O=c1[nH]nc(CSCc2ccccc2Cl)[nH]1
Cc1ccc(S(=O)(=O)NCCN2CCOCC2)cc1C
COc1ncc2nc(-c3ccc(Cl)cc3)c(=O)n(C)c2n1
O=C(CCCN1C(=O)CCC1=O)Nc1ccc(Cl)c(C(F)(F)F)c1
CSc1ccc(-c2c(C#N)c(N)nc3c2c(C)nn3-c2ccccc2)cc1
Cc1ccc(S(=O)(=O)N2CCC(C(=O)N[C@@H](C)C(=O)NCCc3ccccc3)CC2)cc1
CO[C@@H]1/C=C\O[C@]2(C)Oc3c(C)c(O)c4c(O)c(c(CN(C)C)c(O)c4c3C2=O)NC(=O)/C(C)=C\C=C[C@@H](C)[C@@H](O)[C@H](C)[C@@H](O)[C@H](C)[C@H](OC(C)=O)[C@@H]1C
OCCCNCc1ccccn1
COCCn1c(=O)c(-c2ccccc2)nc2cnc(N3CCOCC3)nc21
CCOCCc1c(O)nc(SCC(=O)NCc2ccco2)[nH]c1=O
CCOc1ccc(N(CC(=O)NCc2ccc(OC)cc2)S(=O)(=O)c2c(C)noc2C)cc1
O=C(COc1ccc2c3c(c(=O)oc2c1)CCC3)NC1CCCCC1
Cc1cc(C)c2nc(N3CCCC3)c(C#N)cc2c1
CCN(CC)Cc1c(C(=O)OC)nnn1-c1nonc1N
CC(=O)Nc1ccc(S(=O)(=O)Nc2ccc(N3CCOCC3)c(F)c2)cc1
O=C(Nc1ccc(Cl)cn1)Nc1cccs1
CCOC(=O)Nc1ccc2c(c1)N(C(=O)CN1CCN3CCCC3C1)c1ccccc1CC2 (centres undefined)
Cc1ccnc(SCCn2c(Br)nc3c2c(=O)[nH]c(=O)n3C)n1
Cc1cc(C)c(C)c(S(=O)(=O)Nc2ccc(O)cc2)c1C
CCc1c(C)nc2ncnn2c1N1CCC(C(=O)NCc2ccc3c(c2)OCO3)CC1
Cc1cnc(CNc2cc(-c3c(C)noc3C)ncn2)cn1
O=C(NCCCN1CCN(c2ccccc2F)CC1)C1CCC(=O)N1C1CCCCC1 (centres undefined)
COc1cc2[nH]c(=S)n(CCN3CCCCC3C)c(=O)c2cc1OC (centres undefined)
Cc1nc2ccc(S(=O)(=O)NCC(=O)O)cc2s1
COc1cc2[nH]c(=O)n(CCC(=O)NC3CCN(Cc4ccccc4)CC3)c(=O)c2cc1OC
CC(=O)N1CCC(C(=O)Nc2nc(-c3ccccc3)ns2)CC1
Cc1cc(C)c2[nH]c(=O)c(C(c3nnnn3Cc3ccc4c(c3)OCO4)N3CCCC3)cc2c1 (centres undefined)
O=C(CCCn1c(SCC(=O)c2ccc(F)cc2)nc2ccccc2c1=O)NCc1ccco1
O=c1c(-c2ccc(F)cc2)nc2cncnc2n1-c1ccccc1
O=S(=O)(NCc1ccccn1)c1ccc(Br)s1
O=C(O)C1OC(C(=O)O)C2C1C(F)(F)C2(F)F (centres undefined)
COCCNc1ncnc2ccc(-c3ccccc3CN(C)C)cc12
CCCC(=O)Nc1cc(OCC)c(NC(=O)NC2CCCCC2)cc1OCC
Cc1ccc(C)n1C(Cc1ccccc1)C(=O)O (centres undefined)
COc1ccc(CCNC(=O)c2ccc3c(c2)NC(=O)C(N2CCOCC2)S3)cc1OC (centres undefined)
CCOc1ccccc1-n1c(SCC(=O)NCc2ccco2)nnc1-c1ccncc1
O=C(NCCN=C1NS(=O)(=O)c2ccccc21)c1ccc(S(=O)(=O)N2CCOCC2)cc1
CN(C)CCNC(=O)C(C(=O)c1ccccc1)n1ccccc1=O (centres undefined)
O=C(CSc1nc2ccccc2o1)N1CCN(c2ccccc2)CC1
Cc1c(-c2nn(C)c(=O)c3ccccc23)oc2ccc(F)cc2c1=O
NS(=O)(=O)c1cc2c(cc1Cl)NC(C(Cl)Cl)NS2(=O)=O (centres undefined)
COCCn1c(=O)c(-c2ccc(OC)cc2)nc2cnc(Oc3cccc(Cl)c3)nc21
CCS(=O)(=O)N1CCC(C(=O)N2CCN(c3ccccc3)CC2)CC1
COc1cccc2c(C)c(C(=O)O)[nH]c12
Cn1c(=NC(=O)c2cnccn2)sc2ccccc21
CCOC(=O)c1c(C)[nH]c(C)c1C(=O)CSc1nc(N)cc(N)n1
CCOc1ccc(C(C)C)cc1S(=O)(=O)n1nc(C)cc1C
CCOc1ccc(Cn2c(SCCCCC#N)nc3c2c(=O)n(C)c(=O)n3C)cc1OCC
CCOCCCN1C(=O)CN(C2CCCCC2)C(=O)C1c1ccc(OCC)c(OC)c1 (centres undefined)
Cc1ccc(N2CCN(c3ccc(C)cc3)C2c2ccccn2)cc1
Cc1cccc(NC(=O)CSc2nc3c(c(=O)[nH]2)CCC3)c1C
CCOC(=O)N1CCC(Nc2c(NCCCN3CCN(c4ccc(OC)cc4)CC3)c(=O)c2=O)CC1
CCC(=O)N(Cc1cc2cc(OC)ccc2[nH]c1=O)c1ccccc1C
CCN(Cc1ccncc1)C(=O)[C@@H](CO)c1ccccc1
Cn1c(-c2ccc(C(=O)c3ccccc3)s2)nc2ccccc21
CC(C)(C)NC(=O)Cn1nnc(-c2ccccc2Cl)n1
COc1cc(OC)cc(C(=O)NCCSCc2ccco2)c1
COc1cccc2cc(C(=O)N(C)C)c(=O)oc12
O=C(NCCCN1CCOCC1)c1cc(-c2ccc(Cl)cc2)on1
Cc1ccccc1N1CCN(S(=O)(=O)C[C@@]23CC[C@H](C[C@H]2NC(=O)[C@@H](N)CCS(C)(=O)=O)C3(C)C)CC1
CC(CCO)Nc1nc2c([nH]1)c(=O)n(C)c(=O)n2C (centres undefined)
Fc1ccccc1CCNc1nnnn1-c1ccccc1
COc1cccc(Cn2c(=O)c(-c3cc(F)cc(F)c3)nc3cnc(OC)nc32)c1
COc1ccc(S(=O)(=O)NC(CC(=O)NCc2ccccc2OC)c2ccco2)cc1 (centres undefined)
CS(=O)(=O)Nc1cccc(-c2cncnc2Nc2ccccc2)c1
O=C(Nc1ccccc1)c1cccnc1Nc1ccccc1
CN(C(=O)CSc1nnnn1-c1ccccc1)C1CCCCC1
CCOc1ccc(NC(=O)CCS(=O)(=O)c2cccc3nsnc23)cc1
CCC(C)(C)n1nnnc1C(c1ccccc1OC)N1CCSCC1 (centres undefined)
C=CCn1c(COc2ccccc2C)nnc1SCC(=O)O
C[C@H](CCC(=O)NCC(=O)O)[C@H]1CC[C@H]2[C@H]3[C@@H](C[C@@H](O)[C@]12C)[C@]1(C)CC[C@H](O)C[C@@H]1C[C@@H]3O
CCN1C(=O)/C(=C\N2CCN(c3cccc(Cl)c3)CC2)SC1=S
C[C@H]1O[C@@H](CC(=O)O)Cc2c1c(O)c1c(O)cc(-c3cc(=O)c4c(=O)c5c(c(=O)c=4c3=O)C[C@H](CC(=O)O)O[C@@H]5C)c(O)c1c2O
COc1ccccc1N1CCN(C(=O)c2c(-c3c(Cl)cccc3Cl)noc2C)CC1
CC(c1nnc(SCC(=O)Nc2sccc2C#N)n1-c1ccc(Cl)cc1)N(C)C (centres undefined)
Cc1ccccc1CSc1nnc(-c2cccnc2)n1N
O=C(Nc1cnn(Cc2ccc(Cl)cc2)c1)C1CCCC1
